Experimental data: the supplement of paper PMC7184167

What follows are molecules tested on replication-induced senescent mouse newborn dermal fibroblasts (NBF) (assay: relative cell viability of senescent cells (fraction); higher = less killing of senescent cells). Settings: 1 µM; 3 days.
Method: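 Replication-induced senescent newborn mouse skin fibroblasts (NBFs) in 24-well plates were treated with a Selleck FDA-approved drug library at 1 µM for 3 days.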

| Compound | relative cell viability |
| --- | --- |
| [I-].[K+] [Potassium Iodide] | 0.937 |
| c1ccc(-c2ccc(C(c3ccccc3)n3ccnc3)cc2)cc1 (stereo not given) [Bifonazole] | 0.877 |
| Oc1c(Cl)cc(Cl)c2cccnc12 [Chloroxine] | 0.982 |
| Cc1ccc(NC(=O)C2(c3ccc4c(c3)OC(F)(F)O4)CC2)nc1-c1cccc(C(=O)O)c1 [VX-809 (Lumacaftor)] | 0.838 |
| C[C@H]1C[C@@H]2[C@H]([C@@H](O)C[C@@]3(C)[C@H]2CC[C@]3(O)C(=O)CO)[C@@]2(C)C=CC(=O)C=C12 [Methylprednisolone] | 1.09 |
